Screening data from PubChem.
Shown are actives, neighbours in structure and some others; about 1.1% of the full set was active somewhere.
GPT2 inhibitor = Primary qHTS assay for inhibitors of Glutamate pyruvate transaminase 2 (GPT2) | Alanine aminotransferase 2 (Homo sapiens), Q8TD30 | Recombinant GPT2, coupled pyruvate oxidase/HRP Amplex Red fluorescence | Potency, µM (titrated, usually from 57.7 µM), inactives show at the top dose activity change, negative = inhibition, actives largely listed as inhibitors | 100,000 tested, 0.25% active | AID 1671188, 2021; also: potency is read from the fitted curve at half-maximal effect; nearly all actives have a fitted effect of over 60% in size
Target sequence (Q8TD30 whole entry, looked up): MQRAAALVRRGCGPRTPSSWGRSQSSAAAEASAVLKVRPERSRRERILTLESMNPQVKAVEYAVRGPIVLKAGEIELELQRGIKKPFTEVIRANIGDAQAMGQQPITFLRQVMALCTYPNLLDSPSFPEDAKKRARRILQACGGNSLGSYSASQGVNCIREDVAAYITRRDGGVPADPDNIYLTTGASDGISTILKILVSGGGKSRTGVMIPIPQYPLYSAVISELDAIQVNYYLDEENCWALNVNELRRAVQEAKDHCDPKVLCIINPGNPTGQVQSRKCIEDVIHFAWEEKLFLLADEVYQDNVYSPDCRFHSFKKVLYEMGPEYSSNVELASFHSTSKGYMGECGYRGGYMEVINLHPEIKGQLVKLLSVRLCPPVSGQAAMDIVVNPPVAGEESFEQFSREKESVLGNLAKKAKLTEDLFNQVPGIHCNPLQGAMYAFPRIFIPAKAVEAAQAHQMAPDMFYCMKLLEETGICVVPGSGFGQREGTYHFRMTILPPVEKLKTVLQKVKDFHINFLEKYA
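Recombinant GPT2 (10ng/uL) with 250uM a-KG and 2mM L-alanine, 30 min at room temperature, in HEPES pH 7.5 buffer. Pyruvate detected by pyruvate oxidase/HRP/Amplex Red fluorescence after 30 min in the dark; AOA (50uM) as positive control.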
HEK293 viab = GF-AFC viability counterscreen for inhibitors of alpha-synuclein gene (SNCA) expression | HEK-293-SNCA-luc viability, GF-AFC fluorescence, 24 h | Potency, µM (top dose mostly 57.1 µM), for the others: top-dose activity change, negative = cytotoxicity, hits mostly cytotoxic | 150,000 tested, 0.12% active | AID 1671193, 2021;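 also: potency is read from the fitted curve at half-maximal effect; 0% = DMSO-treated cells and -100% = medium-only wells without cells; nearly all actives have a fitted effect of over 30% in size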
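Cytotoxicity counterscreen: after 24 h compound treatment of genome-edited SNCA-luciferase HEK-293 cells, live-cell protease substrate GF-AFC read by fluorescence after 30 min; activity scaled between DMSO (0%) and medium-only (-100%), curves Hill-fitted.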
IP6K1 inh = Primary qHTS assay for small molecule inhibitors of Inositol hexaphosphate kinase 1 (IP6K1); Inositol hexakisphosphate kinase 1 (Homo sapiens), Q92551; IP6K1 kinase, ADP-Glo luminescence, 2 h; stronger effect = lower value; activity change, % (series mostly up to about 58 µM); 140,000 tested, 0.81% active; AID 1645851, 2021; in the data active = activity change below about -25%
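ADP-Glo luminescence measures ADP made by human IP6K1 during a 2 h RT reaction with ATP/IP6 (mix at 1.3 mM/130 uM); top library doses 57.5 and 19.1 uM final.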
SNCA expr inh = Primary qHTS assay for inhibitors of alpha-synuclein gene (SNCA) expression; HEK-293 SNCA-luciferase knock-in, luminescence, 24 h; 140,000 tested, 0.17% active; Potency, µM (highest dose often 57.2 µM), inactives show at the highest dose activity change, negative = inhibition, most hits filed as inhibitors;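 also: potency is read from the fitted curve at half-maximal effect; plate controls were DMSO cells for no effect and cell-free wells for full effect; nearly all actives have a fitted effect of over 45% in size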
IP6K1 inh cnf = Confirmatory qHTS assay for small molecule inhibitors of Inositol hexaphosphate kinase 1 (IP6K1) | shares compounds with IP6K1 inh | recombinant IP6K1 kinase, ADP-Glo luminescence, 2 h | Potency, µM (series often up to 49 µM), for the others: at the highest dose activity change, negative = inhibition, actives largely listed as inhibitors | 1,200 tested, 13% active; also: potency is read from the fitted curve at half-maximal effect; nearly all actives have a fitted effect of over 65% in size
Active calls of the source: *; ! = a repeat was not active; [ ] = another dose, or the depositor's remark. Unless noted, calls follow the shape of the dose curve; as a rule, active = well fitted curve in the direction sought with a large enough effect; inconclusive = small, poorly fitted or top-dose-only effect, or another doubt; inactive = no such curve, though single readings can be large; an effect the other way counts as inactive or inconclusive. Unless noted, % is scaled to controls: 0 for no effect and ±100 for the full control effect.

For COc1ccc(Br)cc1[C@@H]1Nc2ccc(C(=O)O)cc2[C@@H]2C=CC[C@@H]21 the results were HEK293 viab -5%, IP6K1 inh -40*, SNCA expr inh -22% and IP6K1 inh cnf inconclusive.
`CC1CCN(C(=O)CSc2nc(-c3ccccc3)no2)CC1` gave HEK293 viab 0%, IP6K1 inh -26*, SNCA expr inh 36% and IP6K1 inh cnf inconclusive.
CCOC(=O)Cn1c(=N)n(Cc2ccc(C(C)(C)C)cc2)c2ccccc21 was read as HEK293 viab inconclusive, IP6K1 inh -27*, SNCA expr inh inconclusive and IP6K1 inh cnf 2%.
Screening Oc1ccc(NCc2ccc(OCc3ccccc3)cc2)cc1 returned HEK293 viab -15%, IP6K1 inh -1 and SNCA expr inh 7%.
Screening CCc1ccc(NC(=O)c2cc(-c3ccc[nH]3)n[nH]2)cc1 returned GPT2 inhibitor 4%, HEK293 viab -1%, IP6K1 inh -3 and SNCA expr inh 6%.
Screening C=CCOc1c(OC)ccc2c1CN(Cc1ccccc1)C(=O)CCN2CC(O)Cc1ccccc1 (stereo not given) returned IP6K1 inh -4.
Screening O=C1N(Cc2ccc(F)cc2)C[C@H]2CN(Cc3ccccn3)CCN12 returned GPT2 inhibitor -8%[88.5 µM], HEK293 viab 1%[87.6 µM], IP6K1 inh -32*, SNCA expr inh 11%[87.6 µM] and IP6K1 inh cnf inconclusive.
CCOC(=O)c1ccc(O)cc1 was read as GPT2 inhibitor inactive, HEK293 viab 5%[23.9 µM], IP6K1 inh 6 and SNCA expr inh 15%[25.6 µM].
Screening COc1ccc(C=Cc2cc(OC)c(OC)c(OC)c2)cc1O returned GPT2 inhibitor 2%, HEK293 viab -14% and SNCA expr inh -2%.
COc1ccccc1CN1Cc2cc(NC(=O)c3ccc(Cl)cc3)ccc2OC(C)C1=O (stereo not given) was read as GPT2 inhibitor inactive, HEK293 viab -9%, IP6K1 inh -11 and SNCA expr inh -27%.
For Cc1ccc(-c2noc(CNC(=O)c3ccccc3)n2)cc1 the results were HEK293 viab -9%, IP6K1 inh -31*, SNCA expr inh 30% and IP6K1 inh cnf inconclusive.
Screening Cc1ccc(Nc2ccnc(N3CCC(NC(=O)c4ccc(F)cc4)CC3)n2)cc1 returned GPT2 inhibitor -2%, HEK293 viab -27%, IP6K1 inh 6 and SNCA expr inh -21%.
For COc1ccccc1Nc1ccnc(N2CCC(NC(=O)c3ccccc3C)CC2)n1 the results were GPT2 inhibitor inactive, HEK293 viab 0%, IP6K1 inh 4 and SNCA expr inh 11%.
For c1ccc(Nc2cc3c(cn2)CN(Cc2ccsc2)CCN3)cc1 the results were GPT2 inhibitor inconclusive, HEK293 viab inconclusive, IP6K1 inh 12 and SNCA expr inh 27%[87.6 µM].
For CCN(C)C(=O)C(C)N1CCc2onc(-c3ccc(-c4ccccc4)cc3)c2C1 (stereo not given) the results were GPT2 inhibitor inconclusive, HEK293 viab -5%, IP6K1 inh 36 and SNCA expr inh 42%.
For CN1CC[C@@H](c2c(O)cc(O)c3c(=O)cc(-c4ccccc4Cl)oc23)[C@@H](O)C1 the results were GPT2 inhibitor 2%, HEK293 viab inconclusive, SNCA expr inh 0.22µM* and IP6K1 inh cnf inconclusive.
COc1ccc(OC)c(CNS(=O)(=O)c2cc(-c3onc(C)c3C)ccc2C)c1 was read as HEK293 viab 3%, IP6K1 inh -46*, SNCA expr inh 7% and IP6K1 inh cnf 33%.
For Oc1cccc(Nc2ncnc3sc4c(c23)CCCC4)c1 the results were HEK293 viab -25%, IP6K1 inh -28*, SNCA expr inh 15% and IP6K1 inh cnf inconclusive.
`Cc1ccc(C(=O)Nc2ccc(CN3CCN(C)CC3)c(C(F)(F)F)c2)cc1C#Cc1cnc2[nH]ncc2c1` gave GPT2 inhibitor 1%, HEK293 viab inconclusive, IP6K1 inh -61* and IP6K1 inh cnf 7.3µM*.
Screening Cn1sc(=O)n(Cc2ccccc2)c1=O returned GPT2 inhibitor inconclusive, HEK293 viab inconclusive, IP6K1 inh -83* and IP6K1 inh cnf 18µM*.
CN(Cc1cccc(N2CCN(S(=O)(=O)c3ccccc3C(F)(F)F)CC2)c1F)S(C)(=O)=O was read as IP6K1 inh 6.
`CN1CCN(c2cc(=O)c3ccnc(N4CCN(c5ccccn5)CC4)c3o2)CC1` gave GPT2 inhibitor inactive, HEK293 viab -2%[87.6 µM], IP6K1 inh -26*, SNCA expr inh -12%[87.6 µM] and IP6K1 inh cnf -27%.
c1cnc2nc(-c3c[nH]c4ncccc34)[nH]c2c1 was read as GPT2 inhibitor -58%[88.5 µM], HEK293 viab -29%[87.6 µM], IP6K1 inh -44*!, SNCA expr inh 55%[87.6 µM] and IP6K1 inh cnf inconclusive.
For Cc1cc(C)cc(NS(=O)(=O)c2ccc3[nH]cc(C(=O)N(C)Cc4ccccc4)c(=O)c3c2)c1 the results were HEK293 viab -10%, IP6K1 inh -26*, SNCA expr inh inconclusive and IP6K1 inh cnf -2%.
For Cn1ncc2c(C(=O)N3CCC(Cc4ccccc4)CC3)cc(-c3ccccc3F)nc21 the results were IP6K1 inh 19.
For COc1ccccc1N1CCN(C2CCCN(Cc3cccc(C)n3)C2)CC1 (stereo not given) the results were GPT2 inhibitor -26%, HEK293 viab -1%, IP6K1 inh 7 and SNCA expr inh 7%.
CCOc1ccc(CNC(=O)C(C)n2ncn3cccc3c2=O)cc1 (stereo not given) was read as HEK293 viab 5%, IP6K1 inh -27*, SNCA expr inh -11% and IP6K1 inh cnf -11%.
`Cc1cccc(C(=O)Nc2ccc(S(=O)(=O)N(Cc3ccccc3)c3ccccc3)cc2)c1` gave HEK293 viab 5%, IP6K1 inh -11 and SNCA expr inh 20%.
CCCCOC(=O)N1CCC(OC)c2ccccc2N(CC(=O)NC)C(=O)C1 (stereo not given) was read as IP6K1 inh -3.
For CN(Cc1noc(C2CCCC2)n1)c1cc(C2CC(O)C2)ncn1 (stereo not given) the results were GPT2 inhibitor 5%[11.5 µM], HEK293 viab -11%, IP6K1 inh -28*, SNCA expr inh 1% and IP6K1 inh cnf -3%.
COc1ccc(-c2csc(=Nc3ccccc3)n2CCO)cc1F was read as HEK293 viab -3%, IP6K1 inh -31*, SNCA expr inh 71% and IP6K1 inh cnf inconclusive.
